Experimental data published in PubChem BioAssay (NCATS).
“And” between values parts separate entries of the source, which are not always exact repeats. Equal values may be shown once. Records with an inconclusive call do not appear. Entries that show only a call come without a potency. The source made the active and inactive calls. Unless noted, calls come from the whole dose curve; as a rule, active = well fitted curve in the direction sought with a large enough effect; inconclusive = small, poorly fitted or top-dose-only effect, or another doubt; inactive = no such curve, though single readings can be large; an effect the other way counts as inactive or inconclusive.

Legend:
[1] = Cell Viability - LYMP2-001 (AID 921); note: nearly all actives have a fitted effect of over 70% in size
Outline: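 A lymphoblastoid cell line of human origin was treated with library compounds across a concentration series for 24 hours, and viable cell number was estimated from ATP-driven luciferase light output. Hill modeling gave AC50.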

[2] = Cell Viability - LYMP2-005 (AID 967); note: potency is the fitted concentration of half-maximal effect
Outline: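 Luciferase-based ATP quantitation served as the viability measure in human lymphoblastoid LYMP2-005 cells exposed to test compounds for 24 h at 37 C in complete culture medium. Potency (AC50) was obtained by fitting concentration-response curves with the Hill equation.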

[3] = Cell Viability - LYMP2-010 (AID 981); note: nearly all actives have a fitted effect of over 55% in size; note: potency is the fitted concentration of half-maximal effect
Outline: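 Steps: seed 2500 LYMP2-010 cells per well; incubate 5 hr at 37 C; add compound; incubate 24 hr at 37 C; add CellTiter-Glo, wait 30 min at room temperature; read luminescence. Concentration-response fitted to Hill equation for AC50.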

[4] = Cell Viability - LYMP2-020 (AID 986); note: nearly all actives have a fitted effect of over 55% in size
Outline: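 Seed 2500 cells per well and incubate 5 hr at 37 C. Add compounds at a concentration series and incubate 24 hr at 37 C. Add CellTiter-Glo, wait 30 min at RT, read luminescence, and fit a Hill curve for AC50.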

[5] = target: Estrogen receptor (Homo sapiens) (UniProt P03372); assay: qHTS assay for small molecule antagonists of estrogen receptor alpha signaling (AID 588513; active = well fitted curve in the direction sought with a large enough effect in the signal ratio, with a control signal flat, not every such curve was filed as active; the % refers to the signal ratio)
Outline: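 Antagonist-mode qHTS in ER-alpha-UAS-bla HEK 293 cells: compound titration, 0.5nM estradiol for 18 h, CCF4 fluorescence, Hill-derived IC50.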

[6] = target: Peroxisome proliferator-activated receptor delta (Homo sapiens) (UniProt Q03181); assay: qHTS assay for small molecule agonists of peroxisome proliferator-activated receptor delta signaling (AID 588534; calls by dose curve)
Outline: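 Agonist-mode qHTS; reporter cells, 5 hrs 37 C pre-incubation; compound titration, 18 hrs 37 C; CCF4 dye, 2 hrs RT; fluorescence read. EC50/efficacy via Hill fit.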

[7] = qHTS assay for small molecule antagonists of peroxisome proliferator-activated receptor delta signaling (AID 588535; active = well fitted inhibition curve with a large enough effect in the signal ratio, with a control signal flat, not every such curve was filed as active; the % refers to the signal ratio;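 for max response: cells co-treated with a PPAR-delta agonist as stimulator during compound exposure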); details: HEK293T PPARd-UAS-bla, beta-lactamase FRET ratio, 18 h; 460 nm channel
Outline: (§1)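 Titrations were run on PPAR-delta-UAS-bla HEK293T cells in charcoal/dextran-stripped serum, incubated 18 h at 37 C. CCF4 fluorescence (460/530 nm) after 2 h RT; Hill equation yields IC50 and maximal response.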

[8] = target: Peroxisome proliferator-activated receptor delta (Homo sapiens) (UniProt Q03181); assay: as above
Outline: as §1

[9] = target: Peroxisome proliferator-activated receptor gamma (Homo sapiens) (UniProt P37231); assay: qHTS assay for small molecule antagonists of peroxisome proliferator-activated receptor gamma signaling (AID 588537; active = well fitted inhibition curve with a large enough effect in the signal ratio, with a control signal flat, not every such curve was filed as active; the % refers to the signal ratio;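 note: reporter cells co-stimulated with 50 nM rosiglitazone agonist during compound treatment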)
Outline: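 Antagonist-mode β-lactamase reporter screen run as a titration series. HEK293 PPARγ-UAS-bla cells are stimulated with rosiglitazone (50 nM final) for 16 h, then CCF4 is read at 460/530 nm. Data are scaled between DMSO and rosiglitazone and fitted to the Hill equation.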

[10] = target: Vitamin D3 receptor (Homo sapiens) (UniProt P11473); assay: qHTS assay for small molecule agonists of vitamin D receptor signaling (AID 588543; calls by dose curve)
Outline: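 Measured: β-lactamase reporter activity (CCF4, 405 nm excitation, 460/530 nm emission) in HEK293T VDR-UAS-bla cells after 16 h compound exposure at 37 °C. Normalization against 50 nM 1α,25-dihydroxyvitamin D3 and DMSO; Hill-fit EC50.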

[11] = qHTS assay for small molecule activators of the p53 signaling pathway (AID 651743; active = well fitted activation curve with a large enough effect in the signal ratio, not every such curve was filed as active; the % refers to the signal ratio); details: HCT-116 p53RE-bla, beta-lactamase FRET ratio, 16 h; activation: stronger effect = higher value
Outline: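 After 16 hours compound treatment at 37 C, HCT-116 cells stably expressing p53RE-driven beta-lactamase were loaded with LiveBLAzer B/G FRET substrate for 2 hours at room temperature. Fluorescence intensity served as the p53 activation read-out.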

[12] = qHTS assay for environmental chemicals that activate the Aryl hydrocarbon Receptor (AhR) signaling pathway (AID 651777); details: 1A2-DRE human hepatoma cells, luciferase, 24 h; activation: stronger effect = higher value; note: nearly all actives have a fitted effect of over 15% in size
Outline: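 Following a 24 hr incubation with test chemicals at 37 C and 5% CO2, 1A2-DRE human hepatoma cells received One-Glo reagent; after 30 min at room temperature, luciferase output reflected CYP1A2 induction via AhR.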

[13] = Cell Viability - NIH 3T3 (AID 541); details: NIH 3T3 cell viability, qHTS; activity change, negative = cytotoxicity: at 92.2 µM (top of the series);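 note: cells exposed to compound for 40 hours; nearly all actives have a fitted effect of over 25% in size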; note: potency is the fitted concentration of half-maximal effect
Outline: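 Cells seeded at 1000/well, rested 5 hr at 37 °C, then dosed and incubated 40 hr at 37 °C. CellTiter-Glo added, 20 min room temperature, luminescence read. AC50 by Hill fit.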

[14] = Cell Viability - H-4-II-E (AID 543);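 note: cells exposed to compound for 40 hours; nearly all actives have a fitted effect of over 35% in size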
Outline: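 Cells seeded at 1500 per well and rested 5 hr; compounds added; 40 hr incubation at 37 °C; CellTiter-Glo added, 20 min at room temperature; luminescence read. Hill-equation fits gave AC50.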

[15] = target: Bile acid receptor (Homo sapiens) (UniProt Q96RI1); assay: qHTS assay for small molecule agonists of farnesoid X receptor signaling (AID 588527; calls by dose curve); details: HEK293T FXR-UAS-bla, beta-lactamase ratio, 16 h; stronger effect = higher value
Outline: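 Read-out: beta-lactamase reporter fluorescence with CCF4 substrate in GeneBLAzer FXR-UAS-bla HEK293T cells, after 16 h compound exposure at 37 C. Response scaled between DMSO basal (0%) and chenodeoxycholic acid at 100 uM (100%).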

[16] = target: Thyroid hormone receptor beta (Homo sapiens) (UniProt P10828); assay: qHTS assay for small molecule agonists of thyroid hormone receptor beta signaling (AID 588545; calls by dose curve)
Outline: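 Agonist-mode beta-lactamase reporter assay, HEK 293 cells, 2% charcoal/dextran FBS; cells plated 4 hrs, compound 18 hrs at 37 C, CCF4 2 hrs RT. Normalized to 10 nM T3 (100%) and DMSO (0%); Hill fit gives EC50, efficacy.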

[17] = target: Glucocorticoid receptor (Homo sapiens) (UniProt P04150); assay: qHTS assay for small molecule agonists of glucocorticoid receptor signaling (AID 588532; active = well fitted curve in the direction sought with a large enough effect in the signal ratio, with a control signal flat; the % refers to the signal ratio); details: HeLa MMTV-bla, beta-lactamase ratio, agonist, 18 h; stronger effect = higher value; percent of dexamethasone control, DMSO zero
Outline: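 Quantitative HTS using CellSensor MMTV-bla HeLa cells in charcoal/dextran-treated serum; compounds tested up to 92 uM. After 18 h at 37 C, CCF4 dye reported reporter induction.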

[18] = target: Glucocorticoid receptor (Homo sapiens) (UniProt P04150); assay: qHTS assay for small molecule antagonists of glucocorticoid receptor signaling (AID 588533; active = well fitted inhibition curve with a large enough effect in the signal ratio, with a control signal flat, not every such curve was filed as active; the % refers to the signal ratio;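 note: cells stimulated with 2 nM dexamethasone as agonist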)
Outline: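 Antagonist-mode qHTS: compound titrations added to GRE-bla HeLa cells, then dexamethasone 2 nM final; 18 h, 37 C. CCF4 FRET fluorescence normalized to dexamethasone and DMSO; IC50 from Hill fit.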

[19] = qHTS assay for small molecule agonists of the antioxidant response element (ARE) signaling pathway (AID 651741; active = well fitted activation curve with a large enough effect in the signal ratio; the % refers to the signal ratio; note: potency is the fitted concentration of half-maximal effect)
Outline: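 Beta-lactamase reporter under ARE control in HepG2 cells, 2,000 per well, was induced by 16 h compound treatment at 37 C. Read-out was fluorescence from LiveBLAzer B/G FRET substrate after 2 h at room temperature.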

[20] = qHTS assay for small molecule activators of the nuclear factor-kappa B (NF-kB) signaling pathway (AID 651749; active = well fitted activation curve with a large enough effect in the signal ratio; the % refers to the signal ratio); details: NF-kB-bla ME-180 cells, beta-lactamase FRET ratio, 16 h; stronger effect = higher value
Outline: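 Activation measured after 16 hr compound treatment at 37C, 5% CO2, of 2,000 ME-180 cells/well stably expressing an NF-kB response element–driven beta-lactamase reporter, via FRET-disruption fluorescence.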

Sequence of Estrogen receptor (Homo sapiens) (P03372 whole entry, looked up): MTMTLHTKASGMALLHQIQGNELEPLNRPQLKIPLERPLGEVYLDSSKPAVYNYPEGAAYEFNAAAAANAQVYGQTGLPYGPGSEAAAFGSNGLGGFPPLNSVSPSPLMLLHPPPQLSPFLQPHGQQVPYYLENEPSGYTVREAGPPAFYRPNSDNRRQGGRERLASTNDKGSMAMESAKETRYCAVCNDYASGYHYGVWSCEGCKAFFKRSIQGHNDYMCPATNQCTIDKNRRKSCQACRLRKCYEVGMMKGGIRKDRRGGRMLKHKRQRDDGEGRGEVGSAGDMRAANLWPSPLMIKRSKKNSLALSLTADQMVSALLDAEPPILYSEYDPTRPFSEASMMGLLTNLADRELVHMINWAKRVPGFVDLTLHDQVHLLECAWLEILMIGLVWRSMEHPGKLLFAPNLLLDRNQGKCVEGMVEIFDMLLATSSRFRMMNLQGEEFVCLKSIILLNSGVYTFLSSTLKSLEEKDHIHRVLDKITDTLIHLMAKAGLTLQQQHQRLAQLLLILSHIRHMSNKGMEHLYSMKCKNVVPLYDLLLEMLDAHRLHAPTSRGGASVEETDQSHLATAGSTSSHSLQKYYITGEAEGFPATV
Sequence of Peroxisome proliferator-activated receptor delta (Homo sapiens) (Q03181 whole entry, looked up): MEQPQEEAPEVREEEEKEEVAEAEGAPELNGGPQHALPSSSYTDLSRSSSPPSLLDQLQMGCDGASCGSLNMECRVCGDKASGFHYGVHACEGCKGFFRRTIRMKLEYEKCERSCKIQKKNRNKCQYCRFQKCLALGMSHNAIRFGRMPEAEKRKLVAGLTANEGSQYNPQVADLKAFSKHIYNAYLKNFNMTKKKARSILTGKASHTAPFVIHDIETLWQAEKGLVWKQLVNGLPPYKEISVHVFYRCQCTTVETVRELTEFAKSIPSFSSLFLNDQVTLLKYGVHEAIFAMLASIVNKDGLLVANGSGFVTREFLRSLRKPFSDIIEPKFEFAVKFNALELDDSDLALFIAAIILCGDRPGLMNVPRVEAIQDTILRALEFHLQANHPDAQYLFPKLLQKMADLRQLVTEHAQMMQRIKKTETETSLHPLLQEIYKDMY
Sequence of Peroxisome proliferator-activated receptor gamma (Homo sapiens) (P37231 whole entry, looked up): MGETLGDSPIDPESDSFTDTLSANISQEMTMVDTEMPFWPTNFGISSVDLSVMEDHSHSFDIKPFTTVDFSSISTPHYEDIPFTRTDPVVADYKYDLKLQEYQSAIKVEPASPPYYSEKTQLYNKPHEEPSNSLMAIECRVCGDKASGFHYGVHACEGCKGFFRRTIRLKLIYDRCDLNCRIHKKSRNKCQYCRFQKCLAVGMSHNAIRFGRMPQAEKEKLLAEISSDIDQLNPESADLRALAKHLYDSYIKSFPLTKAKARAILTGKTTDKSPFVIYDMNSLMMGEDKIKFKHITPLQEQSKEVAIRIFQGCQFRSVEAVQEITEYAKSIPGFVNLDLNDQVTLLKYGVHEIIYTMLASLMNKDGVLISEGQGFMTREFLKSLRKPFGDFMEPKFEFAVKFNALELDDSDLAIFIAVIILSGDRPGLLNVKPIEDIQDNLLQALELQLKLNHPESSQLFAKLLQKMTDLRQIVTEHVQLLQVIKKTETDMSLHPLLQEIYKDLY
Sequence of Thyroid hormone receptor beta (Homo sapiens) (P10828 whole entry, looked up): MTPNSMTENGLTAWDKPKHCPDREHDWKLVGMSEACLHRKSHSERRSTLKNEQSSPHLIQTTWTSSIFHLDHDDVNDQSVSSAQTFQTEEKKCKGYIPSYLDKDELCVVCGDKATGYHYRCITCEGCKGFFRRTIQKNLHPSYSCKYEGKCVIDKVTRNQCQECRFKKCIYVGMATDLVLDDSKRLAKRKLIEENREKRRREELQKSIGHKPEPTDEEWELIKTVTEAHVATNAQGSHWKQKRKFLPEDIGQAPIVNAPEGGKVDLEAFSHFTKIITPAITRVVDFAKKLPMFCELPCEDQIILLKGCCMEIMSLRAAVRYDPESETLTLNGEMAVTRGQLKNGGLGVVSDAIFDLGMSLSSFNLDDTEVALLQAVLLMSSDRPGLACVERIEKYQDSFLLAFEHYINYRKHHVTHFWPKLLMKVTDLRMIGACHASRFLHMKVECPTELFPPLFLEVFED
Sequence of Bile acid receptor (Homo sapiens) (Q96RI1 whole entry, looked up): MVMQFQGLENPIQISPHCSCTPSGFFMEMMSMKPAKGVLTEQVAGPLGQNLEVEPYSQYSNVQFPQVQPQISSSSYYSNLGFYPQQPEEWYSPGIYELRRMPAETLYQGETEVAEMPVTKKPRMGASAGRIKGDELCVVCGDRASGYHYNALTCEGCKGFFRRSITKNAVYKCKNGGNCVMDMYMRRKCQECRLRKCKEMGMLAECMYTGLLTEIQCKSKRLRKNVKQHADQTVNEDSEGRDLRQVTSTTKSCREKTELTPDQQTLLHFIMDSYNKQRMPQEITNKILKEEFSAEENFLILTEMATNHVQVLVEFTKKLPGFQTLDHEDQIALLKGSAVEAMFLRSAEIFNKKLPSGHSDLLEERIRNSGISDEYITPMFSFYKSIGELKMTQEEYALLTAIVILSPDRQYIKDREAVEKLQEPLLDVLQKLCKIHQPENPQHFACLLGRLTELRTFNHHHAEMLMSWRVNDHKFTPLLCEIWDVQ
Sequence of Vitamin D3 receptor (Homo sapiens) (P11473 whole entry, looked up): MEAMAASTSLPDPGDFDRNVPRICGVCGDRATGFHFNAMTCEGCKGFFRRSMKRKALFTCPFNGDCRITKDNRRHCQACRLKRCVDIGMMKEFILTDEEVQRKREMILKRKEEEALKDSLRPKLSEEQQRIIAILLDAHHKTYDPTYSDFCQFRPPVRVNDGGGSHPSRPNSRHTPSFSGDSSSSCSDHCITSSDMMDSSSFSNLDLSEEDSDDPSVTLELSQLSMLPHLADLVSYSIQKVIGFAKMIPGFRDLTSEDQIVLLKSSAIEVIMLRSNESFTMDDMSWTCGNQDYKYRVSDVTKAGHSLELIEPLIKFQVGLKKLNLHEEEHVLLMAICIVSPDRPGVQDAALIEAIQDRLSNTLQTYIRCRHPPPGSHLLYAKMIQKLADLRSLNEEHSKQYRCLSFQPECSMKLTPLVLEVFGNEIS
Sequence of Glucocorticoid receptor (Homo sapiens) (P04150 whole entry, looked up): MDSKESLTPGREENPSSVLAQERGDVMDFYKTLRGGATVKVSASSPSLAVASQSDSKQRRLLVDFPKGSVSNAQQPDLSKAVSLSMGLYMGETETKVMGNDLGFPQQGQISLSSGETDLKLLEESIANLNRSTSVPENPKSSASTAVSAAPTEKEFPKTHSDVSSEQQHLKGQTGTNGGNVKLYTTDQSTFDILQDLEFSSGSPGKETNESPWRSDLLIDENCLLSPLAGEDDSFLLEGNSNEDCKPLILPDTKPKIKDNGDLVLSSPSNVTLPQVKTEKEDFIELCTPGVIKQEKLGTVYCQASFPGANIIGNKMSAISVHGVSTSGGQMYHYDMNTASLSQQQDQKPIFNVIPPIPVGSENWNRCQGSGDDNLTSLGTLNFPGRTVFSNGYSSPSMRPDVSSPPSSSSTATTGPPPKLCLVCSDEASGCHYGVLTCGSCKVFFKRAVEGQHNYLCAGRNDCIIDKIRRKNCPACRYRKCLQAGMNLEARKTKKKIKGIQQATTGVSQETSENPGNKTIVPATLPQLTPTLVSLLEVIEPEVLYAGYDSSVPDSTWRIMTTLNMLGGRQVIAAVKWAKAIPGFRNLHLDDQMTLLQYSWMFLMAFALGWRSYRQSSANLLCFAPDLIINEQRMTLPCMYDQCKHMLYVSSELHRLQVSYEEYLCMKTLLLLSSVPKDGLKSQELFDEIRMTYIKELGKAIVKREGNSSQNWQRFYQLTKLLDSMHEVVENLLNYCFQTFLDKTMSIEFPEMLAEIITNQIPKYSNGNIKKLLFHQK

Structure (SMILES)	Potency [1]	Potency [2]	Potency [3]	Potency [4]	Potency [5]	outcome [6]	max response [7]	outcome [8]	Potency [9]	outcome [10]	activation [11]	activation [12]	Potency [13]	Potency [14]	activation [15]	Potency [16]	activation [17]	outcome [18]	Potency [19]	activation [20]
Oc1ccc(Cl)c(Cl)c1	inactive	inactive	inactive	inactive	inactive	inactive	-12.5%	inactive	inactive	inactive	2.18% (inactive)	1.35% (inactive)	–	–	–	–	–	–	–	–
O=C(Cc1ccccc1)OCc1ccccc1	–	inactive	inactive	inactive	inactive	inactive	18.5%	inactive	–	inactive	–	–	inactive	inactive	-3.22% (inactive)	inactive	–	–	–	–
CC(C)(C)c1ccccc1O	–	inactive	inactive	–	–	inactive	11% and 14.4%	inactive	inactive	inactive	–	1.34% (inactive) and -1.14% (inactive)	inactive	inactive	–	inactive	2.08% (inactive) and 7.02% (inactive)	inactive	inactive	-0.0104% (inactive) and -1.11% (inactive)
CCCCCOC(=O)c1ccccc1C(=O)OCCCCC	inactive	inactive	inactive	inactive	inactive	–	–	–	inactive	inactive	-1% (inactive) and 1.8% (inactive)	0.174% (inactive) and 4.48% (inactive)	inactive	inactive	–	inactive	5.29% (inactive) and -3.67% (inactive)	inactive	inactive	1.01% (inactive) and -1.21% (inactive)
C=CC=O	inactive	inactive	inactive	–	–	inactive	40.7%	inactive	–	inactive	-0.485% (inactive)	–	inactive	–	–	–	-2.21% (inactive)	inactive	47.3 µM (active)	-0.542% (inactive)
O=[N+]([O-])c1ccc(Cl)cc1	inactive	inactive	inactive	inactive	–	–	–	–	–	–	0.333% (inactive) and 2.39% (inactive)	-0.207% (inactive) and 4.63% (inactive)	inactive	inactive	–	–	-1.26% (inactive) and -4.41% (inactive)	inactive	inactive	-0.791% (inactive) and -0.89% (inactive)
ClCCBr	inactive	inactive	inactive	inactive	inactive	–	-34.3%	inactive	inactive	–	0.777% (inactive)	3.31% (inactive)	inactive	inactive	–	inactive	–	–	inactive	0.431% (inactive)
CCC/C=N/O	inactive	inactive	inactive	inactive	inactive	–	–	–	inactive	inactive	–	-0.464% (inactive)	inactive	inactive	0.311% (inactive)	–	–	inactive	–	–
O=C(O)C(Cl)(Cl)Br	inactive	inactive	inactive	inactive	–	inactive	–	–	inactive	inactive	-0.303% (inactive)	0.0306% (inactive)	inactive	inactive	-1.03% (inactive)	–	-2.11% (inactive)	inactive	42.2 µM (active)	–
c1ccc(P(c2ccccc2)c2ccccc2)cc1	inactive	–	inactive	inactive	inactive	inactive	58.2%	inactive	inactive	inactive	-3.71% (inactive)	0.491% (inactive)	25.1 µM (active)	inactive	–	inactive	–	inactive	37.6 µM (active)	-0.914% (inactive)
ClP(Cl)(Cl)(Cl)Cl	inactive	inactive	–	inactive	inactive	inactive	–	–	–	inactive	-1.29% (inactive)	-0.379% (inactive)	–	inactive	-2.17% (inactive)	inactive	–	inactive	inactive	-0.207% (inactive)
O=S(=O)(Cl)c1ccccc1	–	–	inactive	–	–	inactive	7.79% and -11.8%	inactive	inactive	inactive	–	0.182% (inactive) and 1.5% (inactive)	–	–	1.82% (inactive)	inactive	–	–	inactive	0.118% (inactive) and -0.385% (inactive)
Cc1ccc2c(C)cccc2c1	inactive	inactive	inactive	inactive	inactive	inactive	16.7%	inactive	inactive	–	–	-0.533% (inactive)	inactive	inactive	–	–	-2.73% (inactive)	inactive	inactive	–
CCCN(CCC)c1c([N+](=O)[O-])cc(C(F)(F)F)cc1[N+](=O)[O-]	inactive	–	–	inactive	inactive	inactive	0.867%	inactive	inactive	inactive	–	0.344% (inactive) and 0.563% (inactive)	inactive	inactive	1.13% (inactive)	inactive	–	–	–	-3.66% (inactive) and -3.44% (inactive)
[N-]=[N+]=[N-]	inactive	2.51 µM (active)	inactive	inactive	inactive	inactive	–	–	–	inactive	-1.87% (inactive)	–	inactive	inactive	–	inactive	-7.88% (inactive)	–	inactive	0.007% (inactive)
Nc1c(Cl)cc([N+](=O)[O-])cc1Cl	inactive	inactive	inactive	inactive	inactive	inactive	8.87% and 11.4%	inactive	inactive	inactive	–	-0.0582% (inactive) and 1.9% (inactive)	inactive	–	-3.3% (inactive) and 0.0652% (inactive)	inactive	-0.898% (inactive)	inactive	–	0.598% (inactive) and -4.6% (inactive)
Brc1cccc(-c2ccccc2)c1	inactive	inactive	inactive	inactive	inactive	–	–	–	–	inactive	–	-0.116% (inactive)	inactive	inactive	-2.22% (inactive)	inactive	–	inactive	–	-1.09% (inactive)
C=CC(=O)OCCN(C)C	inactive	–	inactive	inactive	–	inactive	29.8%	inactive	–	inactive	0.0499% (inactive)	0.563% (inactive)	–	inactive	–	inactive	1.15% (inactive)	–	inactive	-1.13% (inactive)
ClCC(Cl)Cl	inactive	inactive	inactive	inactive	–	inactive	-51.8%	inactive	–	–	-0.152% (inactive)	1.04% (inactive)	inactive	inactive	–	–	–	–	inactive	–
Cc1ccc(N)c(N)c1	–	–	12.6 µM (active)	–	–	–	–	–	–	inactive	-0.898% (inactive)	–	5.01 µM (active)	inactive	–	inactive	0.413% (inactive)	–	37.6 µM (active)	-0.795% (inactive)
Oc1cccc(Cl)c1Cl	inactive	inactive	inactive	inactive	inactive	inactive	–	–	inactive	–	0.548% (inactive)	0.0475% (inactive)	inactive	inactive	–	–	-0.403% (inactive)	inactive	–	–
Clc1cccc(Cl)c1Cl	inactive	inactive	inactive	inactive	–	inactive	-24.3%	inactive	inactive	inactive	–	-1.51% (inactive) and 0.659% (inactive)	inactive	–	–	inactive	-0.532% (inactive)	inactive	inactive	-0.304% (inactive) and 0.362% (inactive)
Nc1ccc(Oc2ccc(N)cc2)cc1	inactive	inactive	inactive	inactive	–	inactive	31.7%	inactive	–	–	–	2.36% (inactive) and 5.82% (inactive)	–	–	–	–	-1.85% (inactive) and -6.36% (inactive)	inactive	inactive	0.532% (inactive) and -1.89% (inactive)
CCCCCC[N+](=O)[O-]	inactive	inactive	inactive	inactive	–	inactive	–	–	–	inactive	-5.04% (inactive)	0.0869% (inactive)	inactive	inactive	1.12% (inactive)	–	–	inactive	–	1.69% (inactive)
